From PubChem BioAssay (Tox21)
Records with an inconclusive call do not appear. Values without a mark were called inactive. The call rests on the fitted dose curve; in most records, active means well fitted cell-killing curve with a large enough effect in the repeat runs; inconclusive means weak or mixed curves, or effect the other way; inactive means flat fitted curve, though single readings scatter.

Assay: qHTS RealTime-Glo MT Cell Viability Assay in HEK293 cells - 40 hour (AID 1224874); further: nearly all actives have a fitted effect of over 50% in size
Details: RealTime-Glo luminescence; max response: hits give low values
Text: U.S. Tox21 Program National Center for Advancing Translational Sciences [NCATS] NIH Chemical Genomics Center [NCGC] U.S. Environmental Protection Agency [EPA] National Institutes of Environmental Health Sciences [NIEHS] National Toxicology Program [NTP] U.S. Food and Drug Administration [FDA] Tox21 Assay Overview: Measure of cell viability is critical in the cell-base assay. Analysis of cell viability is necessary for the characterization of cell responses to cytotoxic drugs and environmental stress. A RealTime-Glo MT Cell Viability Assay to monitor cell viability in real time of continues cell culture during 40 hours of compound treatment was used to screen Tox21 10K library compounds in Hek293 cells. The RealTime-Glo MT Cell Viability Assay is a nonlytic, homogeneous, bioluminescent method to measure cell viability in real time using a simple, plate-based method. The assay involves adding NanoLuc luciferase and a cell-permeant prosubstrate to cells in culture. Viable cells reduce the proprietary prosubstrate to generate a substrate for NanoLuc luciferase. This substrate diffuses from cells into the surrounding culture medium, where it is rapidly used by the NanoLuc Enzyme to produce a luminescent signal. The signal correlates with the number of viable cells, making the assay well suited for cytotoxicity studies.
Tox21 Assay Protocol Summary: The mixture of Hek293 cell suspension and reagents were dispensed at 600cells/6 ul/well in 1536-well tissue culture treated black solid bottom plates using a Multidrop dispenser. After the assay plates were incubated at a 37 C/5% CO2 incubator for 5 hours, 23 nL of compounds dissolved in DMSO, positive and negative controls was transferred to the assay plate by a pintool work station. The plates were incubated at 37 C for 40 hours. The luminescence intensity were measured at 0h, 8h, 16h, 24h, 32h and 40h time points using ViewLux plate reader during compound treatment.
On the % scale 0 is the no-effect control and ±100 the full control effect.

Compound	max response [%]
C/C=C(\C)C(C)=O	0.603
CCCCCCC1(C)CCC(=O)O1 (stereo not given)	3.32
CC1OCCC1=O (stereo not given)	3.12
C/C(=C1\CCOC(=O)S1)N(C=O)Cc1cnc(C)nc1N	3.03
CC1=C(O)C(=O)C(C)O1 (stereo not given)	2.72
CCCCCCCCCCOC(C)=O	0.865
C=CC/C=C/C	-0.772
CC(C)NC(=O)c1ccc(C=O)cc1	0.577
CC(C)=CCC/C(C)=C/COC=O	0.565
CC1=NN(c2ccc(S(=O)(=O)O)cc2)C(=O)C1	3.12
Cn1c(=O)c2c(ncn2CCO)n(C)c1=O	3.56
O=C[O][Al]([O]C=O)[O]C=O	5.61
COC(=O)CCCCC(CCSS/C(CCO)=C(\C)N(C=O)Cc1cnc(C)nc1N)SC(C)=O (stereo not given)	3.28
CN1C[C@@H]2C[C@H]1CN2c1cc2c(cc1F)c(=O)c(C(=O)O)cn2C1CC1	11.1
O=C1CCCCO1	1.35
C[C@@H](O)C(=O)O	3.5
O=C(O)CCCCCC(=O)O	0.774
CCC(C)C(=O)OCCc1ccccc1 (stereo not given)	-0.807
O=NN(CCCl)C(=O)NC1CCCCC1	1.88
C[C@]12CCC(=O)C=C1CC[C@H]1[C@@H]3CC[C@](O)(C(=O)CO)[C@@]3(C)C[C@H](O)[C@@]12F	-26.1

Compound	max response [%]
Cc1c(NC(=O)c2cccnc2)c(=O)n(-c2ccccc2)n1C	2.99
O=C(O)c1cc2ccccc2nc1C(=O)O	-2.29
CNCCS(=O)(=O)O	4.21
CN(C)CCN(C)CCO	5.64
CCO	0.927
CCc1occc(=O)c1O	3.56
CC/C=C\CCOC(=O)c1ccccc1O	19.1
C=C(C)C1CC=C(C)C(=O)C1 (stereo not given)	0.21
C=C(C)[C@@H]1CC=C(C)C(=O)C1	-8.2
O=C(O)CONC(=O)c1ccccc1	1.73
Cn1nnc2c(C(N)=O)ncn2c1=O	3.79
O=C(CN1CCNCC1)NC1CCCCC1	0.0212
CC(S)C(C)S (stereo not given)	7.38
CC(C)(C)NC[C@H](O)COc1cccc2c1CCCC2=O	-12
COc1cc(OC)nc(O[C@H](C(=O)O)C(OC)(c2ccccc2)c2ccccc2)n1	4.04
CC1(C)Oc2ccc(C#N)cc2[C@@H](N2CCCC2=O)[C@@H]1O	2.51
C#CCN[C@@H]1CCc2ccccc21	-4.89
C=CC(=O)CCCCC	-1.98
CO[C@@]1(NC(=O)Cc2cccs2)C(=O)N2C(C(=O)O)=C(COC(N)=O)CS[C@@H]21	0.152
O=C=NCC1CCCC(CN=C=O)C1 (stereo not given)	1.36
